Hit rate of the full screen: of about 53,000 sequences, about 3,700 (7%) were called active.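 The calls were made as follows: active = gene knockdowns whose robust z-score for IL-1 alpha signal is at least 2 or at most -2, so actives lie on both sides; inactive = the rest.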 Shown is part of a subset that was picked to be rich in actives.

This assay in a line: Components of the Cytosolic LPS Sensing Pathway: Gene Identification via Genome-wide siRNA Screen.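 Also: robust z of the log signal after scaling to non-targeting control siRNA wells of the plate.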 The following applies: RAW264.7 macrophages, IL-1a HTRF, actives lie on both sides, screened at 100 nM (by protocol), cells primed 5 h with Pam3CSK4 first. Put shortly:
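Supernatant IL-1a by HTRF from RAW264.7 cells primed with Pam3CSK4 (5 hours) and transfected with LipidA (24 hour) after 48h siRNA knockdown at 100 nM; cell viability checked with CellTiter-Glo.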
For the sequence GGAAGCGUGGAAGUCUACGTT against Kcnj16, the z-score is 0.277 (inactive).
Turning to GGAAGCAGGGCAGCUUAUUTT against Hbq1a, the z-score was -2.22 (active).
Then GGGAUUCACUCUUCUUUAGTT against Sebox, with 1.97 (inactive).
Take CCGAGAGGUUUAAGGUCUCTT against Nsg1: the z-score was 1.18 (inactive).
Then CCUAAACUCACUCUUGUGUTT against Chrna6, with -0.000677 (inactive); and GCAGAUGCUAACAUAUCCATT against Trim32, with -0.902 (inactive).
Regarding CCUUUGGACGCAACCAGUUTT against Ugt1a6b, the z-score was 2.04 (active).
As for UACUACAACCGCACAGUGATT against Tmc6, the figure is 0.522 (inactive); as for CGAAUGAGAUUUUCACUCUTT against Tek, 1.07 (inactive).
GGAACUUGUUUCAUAUCGUTT against Scfd1: the z-score is 0.839 (inactive).
Then CCUUAAGACCGGAUUUUUUTT against Cyp4f14, with 0.64 (inactive); and GUAUGUUGACAUUUGCCUGTT against Olfr113, with -2.05 (active); and GGCAGAAAAGAUGGAAAAUTT against Evi5l, with -2.1 (active).
In the case of GCAAUCACCAAAUCACUAGTT against Fstl1, the z-score is -0.123 (inactive).
Then GGACAGUUCUAAAAUUCCCTT against Olfr780, with -1.73 (inactive).
As for GGAACAGCUGUGAUUAACGTT against Prdx4, the figure is 0.343 (inactive); as for GGCUCUGGCCAUAUUUUGGTT against Olfr549, -1.44 (inactive).
Then GGAUGCUGACAAAAAUAUCTT against Iars, with 0.447 (inactive); and CCCUGCUGGUUGGUAAUCATT against F830005K03Rik, with 0.548 (inactive); and GGUCAAGUCAAGAGUGAGATT against BC048562, with 0.2 (inactive).
With GGUAUUUUGACAGAGUCGATT against Add1, the z-score is -1.24 (inactive).
As for GGUCUCUAGUGGAAAAGCATT against A430093F15Rik, the figure is -3.05 (active); as for GGGAGCUGAACACAAACACTT against Trav3-3, 0.191 (inactive); as for GGCUCAAAAGUCUUGGGACTT against Hells, 0.31 (inactive).
GGUGGUAUCUGUAUUCUAUTT against Olfr1106: the z-score was 2.6 (active).
As for GUUGAUGGAAACCAUGGAATT against Phf11d, the figure is -0.504 (inactive); as for GGAAGAGAUUUCUAAACUUTT against Mcoln2, -1.93 (inactive).
As for GACAUACAAUCUCCUACAUTT against Olfr478, the figure is 0.818 (inactive); as for CGGAAGCCUCCACAAAUAATT against Apba1, 0.0959 (inactive).
As to GGAAGAAGUAGACCUGUCUTT against Aar2, the z-score was -2.36 (active).
Then CCUGGUUAAAGGUUAUCCATT against Commd7, with -3.9e-05 (inactive).
In the case of GGCUAAUGAAGCACGCAGATT against Tspan33, the z-score is 0.264 (inactive).
Then GGAGACUUUGAAAAAAGACTT against Mrps31, with 0.5 (inactive).
As to GCAGGAGUUUAUCAGAGGATT against Prim2, the z-score is -1.64 (inactive).
As for GCUGGAAGAUAGUGCUUUUTT against Itpr1, the figure is 5.23 (active); as for GGAGAACAGUUUCAAGAUGTT against Rnf152, -0.487 (inactive); as for GGAGUUGAGCAAGACCAAGTT against Ccdc102a, 0.628 (inactive).
As for CCCUUUCAACCAUUAAGCUTT against Kcns2, the figure is 0.243 (inactive); as for GGAAAUGAAGCAUCUGUAUTT against Txnip, -2.3 (active).
Then GCGAGUCUAUGUGUUCCCUTT against Cox4i2, with 0.187 (inactive); and AAUAGACUGGUACUCUCUGTT against Olfr476, with 1.08 (inactive).
GGAAAAUUAAUAGCACAAGTT against Acot13: the z-score was 0.0633 (inactive).
As for GCUGAACCUGCAGCACAUCTT against Mettl7a2, the figure is -0.0665 (inactive); as for GGGUUUCCAAGAAGGAAGCTT against Utp25, 0.852 (inactive).
For GGGCAGGAACAAAAGAAGCTT against Dsc1, the z-score is 0.165 (inactive).
In the case of GGAAGAAUGUGGGUAAAGATT against Gimap9, the z-score is -2.01 (active).
With GCCAACUAGAAAACAACUGTT against Pdzd11, the z-score is 1.6 (inactive).
As for GGUUUUAUCCCUGUUUCCUTT against Naaa, the z-score is -0.115 (inactive).
Then GCCGUGCAACACUUCUACATT against Esrrb, with -0.471 (inactive); and GGUCCCAGUCAUUAUCCACTT against Gdap1l1, with 2.43 (active); and GGAUCAGAACUUAUCUGUGTT against Utp23, with 0.383 (inactive).
Then GCUGUCAGACUAAAGAUAUTT against Mmd, with -0.733 (inactive); and GGAGAUCAUCCACUUCCAGTT against Dbh, with 2.06 (active).
For GCUAAUAACUUUUCAGUGATT against Olfr381, the z-score was 0.549 (inactive).
Regarding GGCAAAUCAUUGAUCAGAATT against Mtrf1, the z-score was -0.214 (inactive).
Then GGACCAAAAGGAAAAUCCATT against Kcnj6, with -1.05 (inactive); and GGACAGAGGACAAGCAGAATT against Ghrl, with -0.532 (inactive); and AGGCACGUCUGAUUGCAUGTT against LOC432823, with 0.578 (inactive).
Then GGCAGAACGGAAUAAAAUGTT against Stag2, with -3.03 (active); and CGGUCCCAAACGGUCAAGUTT against Tafa2, with 1.69 (inactive).
Take GCUGGUGAGUCACUGAUGATT against Med22: the z-score is 1.32 (inactive).
Take GGGAUUCCAGACAUGGGAATT against Alg9: the z-score is -0.191 (inactive).
Consider GCGAGUACUUACUCUUCGUTT against Rpl3, for which the z-score is -0.355 (inactive).
Then GGCCAUUGUUACUGGAAAATT against Elmo2, with -0.353 (inactive).
As for GCCUAGAAAGUCUGAAUAATT against Ifng, the figure is 0.203 (inactive); as for GCUUCAGCUCUGAUUAACGTT against Alox8, -0.233 (inactive); as for ACCAGCACGACAGAUGCUATT against Pla2g12a, 3.15 (active).
As for GCACAGAAAUAUUAAAGUCTT against Foxp4, the z-score is -1.7 (inactive).
As for GGGUUUAGAAAGAUGAAUGTT against Tbcel, the figure is -0.189 (inactive).

For the origin of these results see PubChem BioAssay AID1508600 (Functional Genomics Laboratory (NCATS/FGL), 2020).
